From PubChem
Shown are actives, neighbours in structure and some others; about 8.1% of the full set was active somewhere.
ClpP mod = qHTS Assay for Activators of ClpP; actives 1.9% (n = 340,000); Potency, µM (titrated, usually from 57.5 µM), inactives show at the top dose activity change, negative = active; AID 651965, 2013; ATP-dependent Clp protease proteolytic subunit (Bacillus subtilis (strain 168)), P80244; purified B. subtilis ClpP, FRET peptide cleavage, 20 min; active = well fitted falling curve with a large enough effect; inconclusive = small, poorly fitted or top-dose-only effect; inactive = no such curve, though single readings can be large or run the other way; also: the source files actives as falling curves though it sought activators and does not explain the sign; nearly all actives have a fitted effect of over 65% in size
Target sequence (P80244 whole entry, looked up): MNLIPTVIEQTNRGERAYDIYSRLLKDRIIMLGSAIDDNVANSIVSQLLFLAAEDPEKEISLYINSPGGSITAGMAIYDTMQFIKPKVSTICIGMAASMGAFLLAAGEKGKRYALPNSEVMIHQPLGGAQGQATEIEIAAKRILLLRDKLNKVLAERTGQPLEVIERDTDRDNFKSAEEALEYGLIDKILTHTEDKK
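ClpP 10 microg/mL final, pH 8 Tris/KCl buffer with BSA, glycerol, Tween-20; compound pinned in; FRET-FV substrate; RT 20 min; Ex320/Em430; ΔFRET vs ADEP 5.8 microM, DMSO, no enzyme.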
RORgamma inh = qHTS for inhibitors of ROR gamma transcriptional activity; Nuclear receptor ROR-gamma (Mus musculus), P51450; Drosophila S2 Gal4-RORgamma UAS-luciferase reporter, 20 h; Potency, µM (doses to about 53.6 µM), for inactives: at the highest dose activity change, negative = inhibition, actives largely listed as inhibitors; actives 5.4% (n = 310,000); AID 2551, 2010; also: % is scaled to controls: 0 for no effect and ±100 for the full control effect; nearly all actives have a fitted effect of over 60% in size
Target sequence (P51450 whole entry, looked up, the tested form may be a part): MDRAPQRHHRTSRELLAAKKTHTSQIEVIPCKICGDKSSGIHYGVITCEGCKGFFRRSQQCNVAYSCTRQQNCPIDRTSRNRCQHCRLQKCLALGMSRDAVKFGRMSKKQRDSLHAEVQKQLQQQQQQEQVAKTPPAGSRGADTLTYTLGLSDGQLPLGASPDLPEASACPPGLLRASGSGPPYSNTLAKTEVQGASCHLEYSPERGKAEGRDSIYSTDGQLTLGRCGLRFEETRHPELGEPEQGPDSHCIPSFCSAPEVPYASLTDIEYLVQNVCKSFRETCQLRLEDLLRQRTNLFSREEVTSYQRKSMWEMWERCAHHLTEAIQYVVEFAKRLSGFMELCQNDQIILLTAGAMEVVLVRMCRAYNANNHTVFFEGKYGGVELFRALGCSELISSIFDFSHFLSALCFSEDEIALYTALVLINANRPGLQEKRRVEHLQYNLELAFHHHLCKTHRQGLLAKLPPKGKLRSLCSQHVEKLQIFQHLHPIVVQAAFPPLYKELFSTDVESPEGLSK
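Read-out: Photinus luciferase luminescence; inhibitors lower reporter signal. Insect Schneider cells with Gal4-ROR gamma fusion under metallothionein promoter, UAS reporter; 700 uM final copper sulfate induction, 20 hr, ambient temperature.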
PINK1 modulator = A Quantitative High throughput Screen to Identify Chemical Modulators of PINK1 Expression | actives 0.2% (n = 410,000) | AID 624263, 2012 | Potency, µM (highest dose often 76.6 µM), for the others: at the top dose activation (PINK1 increase), actives largely listed as activators | PINK1 immunofluorescence, high-content cytometry, 24 h; active = well fitted activation curve with a large enough effect; inconclusive = small, poorly fitted or top-dose-only effect; cell line not stated here; also: % of control where 0% means no effect; nearly all actives have a fitted effect of over 65% in size
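Cells are seeded, rested 12 hours, then given compound at five concentrations or DMSO for 24 hours. After fixation, blocking and antibody staining, PINK1 amount and mitochondrial localization are scored; CCCP serves as control.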
Epigenetic derep = Quantitative High-Throughput Screen for Regulators of Epigenetic Control; murine LDR cells, GFP reporter derepression, 30 h; actives 0.2% (n = 280,000); Potency, µM (series often up to 53.9 µM), inactives show top-dose GFP activation, most hits filed as activators; AID 1865, 2009; also: % of control where 0% means no effect; nearly all actives have a fitted effect of over 60% in size
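Murine LDR cells carrying a silenced, genomically integrated CMV-driven GFP reporter were exposed to compound for 30 hours at 37 C. After PBS washes, GFP-positive cells (20–120 um objects) were counted by laser-scanning microplate cytometry.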
VP16 counter = VP16 counterscreen qHTS for inhibitors of ROR gamma transcriptional activity. Potency, µM (doses to about 53.6 µM), for inactives: at the highest dose activity, negative = inhibition, usual class: inhibitors. Drosophila S2 Gal4-VP16 UAS-luciferase, luminescence, 20 h. actives 3.5% (n = 310,000);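 also: Gal4-VP16 expression switched on by copper sulfate through the metallothionein promoter; % is scaled to controls: 0 for no effect and ±100 for the full control effect; nearly all actives have a fitted effect of over 50% in size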
Sfp inh = qHTS Assay for Inhibitors of Bacillus subtilis Sfp phosphopantetheinyl transferase (PPTase) | 4'-phosphopantetheinyl transferase ffp (Bacillus subtilis), Q9F4F7 | Biochemical Sfp PPTase activity, qHTS | Potency, µM, for inactives: largest response in the series, negative = inhibition, actives largely listed as inhibitors | actives 3.5% (n = 310,000);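 also: the enzyme is Sfp with the accession as filed and its product quenches rhodamine fluorescence; 0% = enzyme reaction without inhibitor and -100% = no enzyme wells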
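With Hepes-Na pH 7.6 buffer containing 10 mM MgCl2, Sfp (15 nM) modified BHQ-2-YbbR (12.5 uM) using rhodamine-CoA (5 uM). Two reads 30 minutes apart at 525/598 nm yielded each well's rate.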
* = called active by the depositor; ! = a repeat was not active; [ ] = dose if it differs, or a comment. Unless noted, calls follow the shape of the dose curve; as a rule, active = well fitted curve in the direction sought with a large enough effect; inconclusive = small, poorly fitted or top-dose-only effect, or another doubt; inactive = no such curve, though single readings can be large; an effect the other way counts as inactive or inconclusive. Potency is read from the fitted curve at half-maximal effect.

For Cc1c(/C=N/NC(=O)c2ccc3c(c2)OCO3)cnn1C the results were ClpP mod -2.7%, RORgamma inh -20.2%, PINK1 modulator -0.4%, Epigenetic derep -1.2%, VP16 counter -0.1% and Sfp inh 15.5%.
`COc1ccc2nc(-c3ccccn3)[nH]c2c1` gave ClpP mod -2.5%, PINK1 modulator 0.2% and Sfp inh -23.4%.
`O=C(O)/C=C/c1cn(-c2ccccc2)nc1-c1cc2ccccc2oc1=O` gave ClpP mod -6.1%, RORgamma inh 19.8%, PINK1 modulator -1.3%, Epigenetic derep -2.1%, VP16 counter 4.9% and Sfp inh 6.3%.
Screening COc1ccc(C2NN=C(c3ccc(C)cc3)S2)cc1OC (stereo unspecified) returned RORgamma inh 2µM*, PINK1 modulator 8.1%, Epigenetic derep 1.1%, VP16 counter inconclusive and Sfp inh inconclusive.
For CC(=O)Nc1ccc(NC(=O)CNS(=O)(=O)c2ccc(C)cc2)cc1 the results were ClpP mod 0.0%, RORgamma inh 10µM*, Epigenetic derep 1.0%, VP16 counter inconclusive and Sfp inh 6.8%.
`O=C(O)c1ccc2c(c1)C(=O)N([C@H](Cc1ccc(O)c(O)c1)C(=O)O)C2=O` gave RORgamma inh -7.5%, VP16 counter -1.3% and Sfp inh 79.4µM*.
For O=C(N/N=C/C1CC=CCC1)c1cc2ccccc2cc1O (stereo unspecified) the results were ClpP mod -3.7%, RORgamma inh 10µM*, PINK1 modulator 2.3%, Epigenetic derep 0.0%, VP16 counter inconclusive and Sfp inh 8.4%.
Cc1ccc(C)c(N2CCN(C(c3ccc(F)cc3)c3nnc(-c4ccccc4)o3)CC2)c1 (stereo unspecified) was read as ClpP mod -0.8%, PINK1 modulator 1.6% and Epigenetic derep 0.0%.
COC(=O)c1ccccc1NC(=S)NC(=O)C1CCCCC1 was read as ClpP mod 9.2%, RORgamma inh 12.6µM*, PINK1 modulator -1.3%, Epigenetic derep 0.1%, VP16 counter inconclusive and Sfp inh -5.3%.
For CC(C)(C)NC(=O)c1ccc2c(c1)N(CC(=O)N1CCCCC1)C(=O)C(C)(C)O2 the results were ClpP mod 1.1%, RORgamma inh 0.0%, PINK1 modulator 3.2%, VP16 counter -3.9% and Sfp inh 1.5%.
Screening Cc1n[nH]c(=O)c2c(NC(=O)CSc3nnc(-c4ccncc4)n3C)oc(C)c12 returned ClpP mod 31.6µM*, RORgamma inh -33.8%, PINK1 modulator -1.2%, VP16 counter -1.6% and Sfp inh 26.9%.
CCc1sc(C(C2C(=O)CC(C)(C)CC2=O)C2C(=O)CC(C)(C)CC2=O)cc1[N+](=O)[O-] was read as RORgamma inh -10.7%, PINK1 modulator -2.0%, Epigenetic derep 1.1%, VP16 counter inconclusive and Sfp inh 11.2µM*.
`Cc1ccc2c(c1)C(=O)OC(C(=O)Nc1ncc(Cc3ccc(C(C)C)cc3)s1)C2` (stereo unspecified) gave ClpP mod 0.1%, PINK1 modulator -0.6% and Epigenetic derep 0.0%.
For O=C(Nc1nc2c(ccc3ccccc32)s1)c1ccco1 the results were ClpP mod -25.5%, RORgamma inh -1.1%, PINK1 modulator 11.5%, Epigenetic derep 3.7%, VP16 counter 9.0% and Sfp inh -11.6%.
Screening O=S(=O)(Cc1ccccc1)N(O)c1ccccc1 returned RORgamma inh 16.5%, PINK1 modulator -0.7%, VP16 counter -13.9% and Sfp inh 50.1µM*.
COc1cccc(/C=N/Nc2nnc(C)n2N)c1O was read as RORgamma inh 2.24µM*, PINK1 modulator 0.4%, VP16 counter 3.16µM* and Sfp inh 7.2%.
Screening c1cncc(-c2nc(NCc3cccs3)c3ccccc3n2)c1 returned ClpP mod -1.2%, RORgamma inh 29.0%, PINK1 modulator 0.1%, Epigenetic derep -5.5%, VP16 counter -11.3% and Sfp inh 79.4µM*!.
`O=[N+]([O-])c1ccc(N/N=C/c2ccc(O)c(O)c2O)c(S(=O)(=O)N2CCOCC2)c1` gave RORgamma inh -16.6%, PINK1 modulator -0.4%, Epigenetic derep -0.1%, VP16 counter 0.6% and Sfp inh 7.08µM*.
Screening Clc1cccc(N/N=C(\Cc2nc3ccccc3[nH]2)c2ccccc2)c1 returned ClpP mod -4.0%, RORgamma inh 17.8µM*, PINK1 modulator inconclusive, Epigenetic derep -2.0%, VP16 counter -89.2% and Sfp inh 45.3%.
For N#CCCn1c(=O)c(CCc2ccccc2)nc2cnc(Nc3ccccc3)nc21 the results were RORgamma inh -2.7%, PINK1 modulator 0.4%, VP16 counter 4.2% and Sfp inh 9.8%.
Cc1ccc(Sc2c(C#N)c(-c3ccccc3)nn2C)cc1 was read as ClpP mod -0.1%, RORgamma inh 18.1%, PINK1 modulator 10µM*, Epigenetic derep 0.8%, VP16 counter -0.9% and Sfp inh -11.3%.
For CCOC(=O)c1c(NC(=O)c2ccc(C)cc2)sc2c1CC(C)(C)OC2 the results were ClpP mod 25.1µM*, RORgamma inh -6.7%, PINK1 modulator 26.7%, Epigenetic derep -0.8%, VP16 counter 1.1% and Sfp inh 25.1µM*.
CCN(Cc1ccncc1)Cc1ccc2c(c1)CN(C(=O)c1ccccc1-n1cccn1)CCO2 was read as PINK1 modulator -0.1%.
`O=C(Nc1nnc(-c2cccs2)o1)C1CC1` gave ClpP mod 5.4%, RORgamma inh 7.08µM*, PINK1 modulator 0.4%, Epigenetic derep -1.2%, VP16 counter 7.08µM* and Sfp inh inconclusive.
`CC1(C)Cc2ccccc2C(NNC(=O)c2cccnc2)=N1` gave ClpP mod 17.8µM*, RORgamma inh 3.9%, PINK1 modulator 1.3%, Epigenetic derep -1.0%, VP16 counter -2.8% and Sfp inh -1.1%.
CC(=O)Nc1cccc(-c2csc(Nc3ncccn3)n2)c1 was read as RORgamma inh 39.0%, Epigenetic derep -1.1%, VP16 counter 6.9% and Sfp inh -27.3%.
O=[N+]([O-])c1ccc(/C=N/NC(=S)Nc2ccccc2)o1 was read as ClpP mod -5.4%, RORgamma inh inconclusive, PINK1 modulator 0.2%, Epigenetic derep 0.0%, VP16 counter inconclusive and Sfp inh inconclusive.
